# High-throughput results (PubChem)
# Rows were chosen to be rich in hits. Some 3.6% of all compounds tested hit in one or more screens of this group.
# AmpC inh no detg – qHTS Inhibitors of AmpC Beta-Lactamase (assay without detergent); AmpC nitrocefin hydrolysis, absorbance 480 nm, 0.0001% Triton; P00811; 330,000 compounds, 0.52% hits; Potency, µM (top dose mostly 57.1 µM), inactives show at the top dose activity change, negative = inhibition, actives largely listed as inhibitors;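 further: plate controls were no compound for no effect and no enzyme for full effect; nearly all actives have a fitted effect of over 20% in size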
# Target sequence (P00811 whole entry, looked up): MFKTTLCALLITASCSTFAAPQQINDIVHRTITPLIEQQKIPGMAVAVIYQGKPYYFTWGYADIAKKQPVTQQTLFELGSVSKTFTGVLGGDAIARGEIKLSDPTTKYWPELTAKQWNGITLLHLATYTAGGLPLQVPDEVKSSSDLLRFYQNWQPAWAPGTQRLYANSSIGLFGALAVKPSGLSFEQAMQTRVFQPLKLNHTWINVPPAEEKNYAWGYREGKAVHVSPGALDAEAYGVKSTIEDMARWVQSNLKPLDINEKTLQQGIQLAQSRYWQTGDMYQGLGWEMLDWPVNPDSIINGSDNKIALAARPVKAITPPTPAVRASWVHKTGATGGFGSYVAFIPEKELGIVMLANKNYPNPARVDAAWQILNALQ
#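 AmpC (5.3 nM in the dispensed reagent) in 20 mM phosphate pH 7.0 with 0.01% (detergent screen) or 0.0001% Triton X-100 was preincubated with compounds for 15 min at room temperature. Nitrocefin was then added from an 800 uM solution, and hydrolysis was followed at 480 nm.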
# FBPA Giardia inh – qHTS Assay for Inhibitors of Fructose-1,6-bisphosphate Aldolase from Giardia Lamblia. A8B2U2. purified Giardia FBPA. Potency, µM (titrated, usually from 59.6 µM), for inactives: at the highest dose activity, negative = inhibition, usual class: inhibitors. 290,000 compounds, 0.71% hits. AID 2451, 2010; further: nearly all actives have a fitted effect of over 55% in size
#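 40 nM FBPA preincubated 10 min at RT with compound (up to 57.5 uM final), then substrate plus GAPDH/TPI/NAD/arsenate coupling and diaphorase/resazurin added. Fluorescence read after 20 min at RT, 525/598 nm.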
# Sm TGR inh – qHTS Assay for the Inhibitors of Schistosoma Mansoni Peroxiredoxins | purified TGR, DTNB reduction, TNB absorbance 405 nm | Potency, µM (top dose mostly 114 µM), inactives show top-dose activity change, negative = inhibition, most hits filed as inhibitors | 360,000 compounds, 3% hits; further: nearly all actives have a fitted effect of over 60% in size
#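 First, TGR (20 nM dispensed) and NADPH were mixed with compound. Second, a 15 min room-temperature incubation followed. Third, further NADPH and then DTNB were added to start the reaction. Finally, TNB absorbance was monitored kinetically.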
# AmpC inh detg – qHTS Inhibitors of AmpC Beta-Lactamase (assay with detergent); P00811; AmpC hydrolysis of nitrocefin, absorbance 480 nm, 0.01% Triton; Potency, µM (top dose mostly 114 µM), inactives show at the top dose activity change, negative = inhibition, actives largely listed as inhibitors; 370,000 compounds, 0.041% hits; AID 485294, 2010;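 further: 0% = no-compound wells and -100% = no-enzyme wells; nearly all actives have a fitted effect of over 25% in size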
#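 AmpC (5.3 nM in the dispensed reagent) in 20 mM phosphate pH 7.0 with 0.01% (detergent screen) or 0.0001% Triton X-100 was preincubated with compounds for 15 min at room temperature. Nitrocefin was then added from an 800 uM solution, and hydrolysis was followed at 480 nm.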
# An asterisk follows results filed as active; u = inconclusive; x = not tested or not shown; [ ] = another dose, or the depositor's remark. The call rests on the fitted dose curve; in most records, active means well fitted curve in the direction sought with a large enough effect; inconclusive means small, poorly fitted or top-dose-only effect, or another doubt; inactive means no such curve, though single readings can be large; an effect the other way counts as inactive or inconclusive. Unless noted, on the % scale 0 is the no-effect control and ±100 the full control effect; potency means the concentration at half of the fitted maximal effect.
SMILES,AmpC inh no detg,FBPA Giardia inh,Sm TGR inh,AmpC inh detg
COc1cccc(NS(=O)(=O)c2ccc3c(c2)C2C=CCC2C(c2ccc(C(=O)O)cc2)N3)c1 (configuration not stated),-6%,-22%,u,-15%
Cc1cc(Cl)ccc1OCC(=O)NNC(=O)C1CCCO1 (configuration not stated),-14%,7%,-2%,1%
CC(C)OC(=O)c1cccnc1SCC(=O)Nc1ccc(C(F)(F)F)cc1Cl,x,x,-2%,0%
CCOc1ccc(N(C(C)C(=O)NCc2ccco2)S(C)(=O)=O)cc1 (configuration not stated),-10%,2%,45µM*,8%
CCCCNC(=O)C1c2ccccc2Oc2ccccc21,-2%,3%,7%[57.1 µM],-8%
CCOC(=O)CCCCC(=O)c1[nH]c(=O)[nH]c1CSc1nc2ccccc2[nH]1,-10%,2%,3.2µM*,-6%
Cn1nnnc1SCC(=O)c1ccc(Br)s1,-32%,-1%,-1%,-3%
CCn1nnc(NC(=O)Cc2ccc(Cl)cc2)n1,-19%,1%,15%,0%
CCOC(=O)c1c(-n2c(C)cc(C=C3C(=O)NC(=S)NC3=O)c2C)sc2c1CCCC2,-32%,u,11µM*,-7%
CN(CCc1ccccn1)S(=O)(=O)c1ccccc1F,-8%,18%,5%,u
O=C(NCc1ccco1)c1c(F)c(F)c(F)c(C(=O)NCc2ccco2)c1F,-22%,0%,45µM*,-5%
CN(c1ccccc1)S(=O)(=O)c1ccc(NC(=O)c2nc(S(C)(=O)=O)ncc2Cl)cc1,-10%,x,1.3µM*,2%
C/C=C(\CS(=O)(=O)c1ccccc1)S(=O)(=O)c1ccccc1,-27%,-1%,35µM*,-4%
CCOC(=O)c1c([N+](=O)[O-])c(C)[nH]c(=O)c1C#N,-46%,5%,1%,-15%
COc1ccc2oc(C(=O)NC3(C)CCS(=O)(=O)C3)c(C)c2c1 (configuration not stated),-8%,x,-1%,-1%
Cc1ccc(C(=O)O/N=C(\N)c2cccc([N+](=O)[O-])c2)cc1,-23%,-9%,0%,-10%
CN1c2ccccc2C(C)(C)C12CC(c1ccc(Cl)c(S(=O)(=O)N3CCCC3)c1)=NO2 (configuration not stated),-20%,1%,-9%,-3%
CCN(C(=O)c1cc(S(=O)(=O)N2CCOCC2)cn1C)c1ccc(OC)cc1,x,x,0%,22%
Cc1nc([N+](=O)[O-])c(Sc2nc3ccccc3[nH]2)n1Cc1ccccc1,-45%,-4%,20µM*,-5%
O=C(N/N=C/c1c(O)n(Cc2ccc(F)cc2)c(=O)[nH]c1=O)c1ccccc1O,-39%,u,35µM*,-2%
O=C(/C=C/c1ccc(F)cc1)NC(=S)NNC(=O)[C@H]1C[C@@H]1c1ccccc1,10µM*,21%,-10%,-3%
CCOc1ccccc1N(CC(=O)NCCSc1ccccc1)S(=O)(=O)c1ccccc1,x,x,1%,-7%
COc1ccccc1C(=O)NC1(C(F)(F)F)C(=O)Nc2c1c(=O)[nH]c(=O)n2CCc1ccccc1 (configuration not stated),x,x,7%,21%
O=C(/C=C\c1ccco1)Nc1ccc(N2CCN(C(=O)c3ccccc3)CC2)cc1,-13%,6%,-18%,-7%
C/C=C/C=C/C(=O)OC(C)C(=O)Nc1cc([N+](=O)[O-])ccc1OC (configuration not stated),-35%,0%,22µM*,-2%
SMILES,AmpC inh no detg,FBPA Giardia inh,Sm TGR inh,AmpC inh detg
CCCC1=NN2C(=N)/C(=C\c3ccc(SCc4ccco4)o3)C(=O)N=C2S1,-52%,-23%,u,-17%
CC(=O)N(C1=C(N2CCOCC2)C(=O)c2ccccc2C1=O)c1ccc(C(=O)O)cc1,-20%,u,2.8µM*,8%
CCC(C)N1CCN(C(=O)C2CCN(S(=O)(=O)c3c(C)noc3/C=C/c3ccco3)CC2)CC1 (configuration not stated),190%,-11%,45µM*,3%
Cc1cc(C)c2nc(N3CCCN(C(=O)c4ccco4)CC3)c(C#N)cc2c1,40%,u,2µM*,4%
CCOc1ccc(CNC(=O)CN2C(=O)C(c3ccccc3)Oc3cccnc32)cc1 (configuration not stated),-36%,11%,0%,-7%
COc1cc(-c2noc(C)c2C#CCO)cc(OC)c1OC,1%,-5%,32µM*,u
CN(C)CCSc1nc(O)c(-c2ccccc2)c(=O)n1-c1ccccc1,-10%,-7%,7%,2%
Cc1ccccc1OCC(=O)Nc1ccc(N2CCN(C)CC2)c(Cl)c1,41%,-11%,8%,-13%
CC(=O)OCCNc1cc(Sc2nc3ccccc3[nH]2)c2nonc2c1[N+](=O)[O-],-12%,u,0.32µM*,-7%
O=C(Nc1cccc(NC(=O)c2cccs2)c1)c1ccc(Br)o1,25µM*,0%,-28%,-7%
O=[N+]([O-])CC(=Nc1ccc(F)cc1)N/N=C\c1oc(O)c2ccccc12,-58%,u,11µM*,1%
COc1ccc(/C=N/NC(=O)c2nn(-c3ccccc3)c(=O)c3c(N)scc23)cc1,-42%,2.5µM*,-16%,1%
Cc1c(/C=C2\NC(=O)NC2=O)c2ccccc2n1C,-13%,-4%,-7%,u
Cc1c(I)c(=O)n(-c2ccccc2)n1C,x,-4%,x,x
Cc1ccc(S(=O)(=O)c2nc(S(C)(=O)=O)sc2N(C)C)cc1,-8%,4%,25µM*,7%
CCCN1CCC(=O)N([C@H](CSc2ccc(OC)cc2)c2ccccc2)CC1,110%,-1%,22µM*,-1%
COc1cccc(OC)c1OC(=O)/C=C/c1ccc(C)o1,-17%,-12%,35µM*,-7%
O=C(NCc1ccco1)C(c1ccccc1)N(Cc1cccnc1)C(=O)Cn1nnc2ccccc21 (configuration not stated),-17%,0%,40µM*,u
CCOC(=O)CNC(=O)c1ccc(-c2nn(C)c(=O)c3ccccc23)cc1,x,x,0%,24%
N#CC(=C1CCCC1)c1nc(-c2ccccc2O)cs1,u,-11%,25µM*,-1%
COc1ccc([N+](=O)[O-])cc1NC(=O)Nc1ccccc1,-25%,1%,8%,1%
CCOC(=O)/C=C/C(=O)Nc1cc(S(=O)(=O)Nc2ccc(OC)cc2)ccc1N1CCOCC1,-9%,x,32µM*,-9%
Cc1[nH][nH]c(=O)c1C(c1ccc(-c2ccccc2C(=O)O)o1)c1c(C)[nH][nH]c1=O,-22%,7.9µM*,u,-1%
